# Screening results deposited in PubChem by National Center for Advancing Translational Sciences (NCATS).
# Only some compounds are listed: those with a hit (about 7.5% of all), similar ones and a draw of the others.
# ELG1 genotoxic = qHTS screen for small molecules that induce genotoxicity in human embryonic kidney (HEK293T) cells expressing luciferase-tagged ELG1 | HEK293T ELG1-luciferase reporter, luminescence, 16 h | Potency, µM (series often up to 46 µM), for inactives: at the highest dose activity change, positive = activation, actives largely listed as activators | 1.3% of 330,000 active | AID 504466, 2011; note: % of control where 0% means no effect; nearly all actives have a fitted effect of over 60% in size
#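 Step 1: seed 2,000 HEK293T ELG1-luciferase cells per well. Step 2: add compound or DMSO, incubate 16 hr at 37 °C. Step 3: ONE-Glo, 30 min at room temperature, read luminescence.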
# KinaseGlo FLuc = Counterscreen for Luciferase (Kinase-Glo TM) Inhibition. 0.28% of 200,000 active. Potency, µM (doses to about 38.3 µM), for the others: at the top dose activity change, negative = inhibition, usual class: inhibitors. Kinase-Glo luciferase, ATP luminescence, 8 min. Luciferin 4-monooxygenase (Photuris pensylvanica), Q27757; note: % is set by controls: 0 for no effect and ±100 for the full control effect; nearly all actives have a fitted effect of over 60% in size
#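 Kinase-Glo luciferase light output from ATP and luciferin was measured with 10 uM ATP, within the enzyme's linear range. Buffer: 50 mM imidazole pH 7.2, 50 mM KCl, 7 mM MgCl2, 0.01% Tween 20, 0.05% BSA; luminescence read after 8 min at ambient temperature.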
# Rab9 prom act = qHTS Assay for Rab9 Promoter Activators; Huh7 Rab9 promoter-luciferase reporter, luminescence, 24 h; Potency, µM (series often up to 9.22 µM), without a hit: at the top dose activation, negative = inhibition, actives largely listed as activators; 2.8% of 320,000 active; AID 485297, 2010; note: % of control where 0% means no effect; nearly all actives have a fitted effect of over 60% in size
#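 Steps: seed 1500 Huh7 Rab9-luc cells per well, rest 2 h at 37 °C; add compound in DMSO; incubate 24 h; add luciferase reagent, 10 min ambient; read luminescence.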
# NPC1 prom act = qHTS Assay for NPC1 Promoter Activators | Huh7 NPC1 promoter luciferase reporter, 24 h | Potency, µM (doses to about 9.22 µM), without a hit: at the top dose activation, actives largely listed as activators | 2.4% of 320,000 active | AID 485313, 2010; note: % of control where 0% means no effect; nearly all actives have a fitted effect of over 60% in size
#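 Luminescence read-out of NPC1 promoter-driven luciferase in stably transfected Huh7 cells; compounds delivered in DMSO and left 24 h at 37C, 5% CO2, qHTS titration format.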
# FLuc modulator = qHTS profiling assay for firefly luciferase inhibitor/activator using purifed enzyme and Km concentrations of substrates (counterscreen for miR-21 project); Luciferin 4-monooxygenase (Photinus pyralis), P08659; purified FLuc, Km substrates, luminescence inhibition; Potency, µM (titrated, usually from 57.5 µM), inactives show at the highest dose activity change, negative = inhibition, hits mostly inhibitors; 6.9% of 360,000 active; AID 588342, 2011;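 note: plate controls were vehicle for no effect and reference inhibitor for full effect; nearly all actives have a fitted effect of over 55% in size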
# Target sequence (P08659 whole entry, looked up): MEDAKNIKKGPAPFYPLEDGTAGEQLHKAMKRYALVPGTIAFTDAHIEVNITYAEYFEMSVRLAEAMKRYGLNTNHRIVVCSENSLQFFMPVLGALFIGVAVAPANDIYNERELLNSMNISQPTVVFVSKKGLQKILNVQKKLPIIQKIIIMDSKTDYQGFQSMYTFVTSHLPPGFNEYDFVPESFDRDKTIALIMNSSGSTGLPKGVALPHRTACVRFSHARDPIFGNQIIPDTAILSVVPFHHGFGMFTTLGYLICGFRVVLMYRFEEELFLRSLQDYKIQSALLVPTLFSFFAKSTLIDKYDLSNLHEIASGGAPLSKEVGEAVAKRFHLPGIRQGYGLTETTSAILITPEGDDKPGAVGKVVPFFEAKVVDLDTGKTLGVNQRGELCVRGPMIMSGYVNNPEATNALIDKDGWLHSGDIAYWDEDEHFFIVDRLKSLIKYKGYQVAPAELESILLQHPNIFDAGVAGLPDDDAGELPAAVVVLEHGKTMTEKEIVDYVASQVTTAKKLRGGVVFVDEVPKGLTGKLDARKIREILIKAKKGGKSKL
#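 Purified P. pyralis luciferase, 10 nM final, with Km-level 10 uM D-luciferin and 10 uM ATP in 50 mM Tris acetate pH 7.5, 10 mM Mg acetate, 0.01% Tween-20, 0.05% BSA; 6-point qHTS titration about 60 µM downward; luminescence read.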
# SMN2 splice enh = qHTS Assay for Enhancers of SMN2 Splice Variant Expression. HEK293 SMN2-luciferase splicing reporter, luminescence, 30-36 h. Potency, µM (series often up to 46.1 µM), for inactives: at the top dose activity change, positive = activation, actives largely listed as activators. 2.8% of 210,000 active. AID 1458, 2008; note: % of control where 0% means no effect; nearly all actives have a fitted effect of over 55% in size
#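 qHTS luciferase splicing reporter: luminescence rises when SMN2 exon 7 is included in transfected HEK293 cells. Compound exposure lasted 30-36 h at 37C, with 4.5 mM final sodium butyrate as control, followed by a ONE-Glo read.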
# * marks the source's active call; other numbers are inactive results; ? = inconclusive; . = not tested or not shown; ! = a repeat was not active. Calls come from the whole dose curve; as a rule, active = well fitted curve in the direction sought with a large enough effect; inconclusive = small, poorly fitted or top-dose-only effect, or another doubt; inactive = no such curve, though single readings can be large; an effect the other way counts as inactive or inconclusive. Potency is the fitted concentration of half-maximal effect.
SMILES,ELG1 genotoxic,KinaseGlo FLuc,Rab9 prom act,NPC1 prom act,FLuc modulator,SMN2 splice enh
CC1=C(c2ccc(Cl)cc2)S(=O)(=O)NC1=NCCCN1CCN(c2cc(C)ccc2C)CC1,.,.,.,.,-3%,.
CC(=O)Nc1ccc(C(=O)COC(=O)c2cccs2)c(F)c1,?,.,3.5µM*,2.8µM*,3.4µM*,.
C=CCc1c(C)nc(-c2ccccc2)nc1N/N=C/c1ccncc1,-5%,-8%,28%,14%,6µM*,26%
N/C(=N\OC(=O)c1ccc(Cl)cc1Cl)c1cccnc1,2.6µM*,-12%,1.6µM*,1.4µM*,1.2µM*,.
COc1cccc(CC(=O)Nc2ccc(S(=O)(=O)Nc3nc(C)cc(C)n3)cc2)c1,4%,3%,-3%,-5%,-15%,-9%
COc1ccc2c(C)c(CCC(=O)NCc3cccc(Cl)c3)c(=O)oc2c1,.,.,.,.,-2%,-1%
CSc1ccccc1OCc1cc(C(=O)N(C)Cc2ccncn2)no1,16µM*,.,2µM*,2µM*,15µM*,.
COc1ccc(OC)c(CNS(=O)(=O)c2ccc3c(c2)oc(=O)n3C)c1,.,.,.,.,-3%,6%
Cc1ccccc1-c1nc(-c2ccc(NC(=O)c3ccc4c(c3)OCO4)cc2)no1,?,-19%,1%,21%,?,-14%
Cc1ccc2c(C)c(C(=O)N(Cc3ccc(N(C)C)cc3)Cc3ccco3)oc2c1C,.,.,.,.,3%,-13%
O=C(Nc1cccnc1)c1cc(-c2cccs2)on1,1%,-10%,?,0%,1.7µM*,-12%
COc1cc(/C=C2/C(=O)N(c3ccccc3)N=C2C)ccc1OS(=O)(=O)c1ccccc1,3%,1%,1%,1%,-16%,8%
NC(=O)COC(=O)c1c2c(nc3ccccc13)CCCCC2,-2%,-1%,-1%,-4%,-3%,4%
O=C(COC(=O)c1cccc(C(=O)OCC(=O)c2ccc(Br)cc2)n1)c1ccc(Br)cc1,0%,-2%,4%,5%,?,-15%
CC(=O)c1c(COC(=O)c2ccccc2Cl)nc2ccccc2[n+]1[O-],-2%,.,-8%,-2%,5%,.
O=C(/C=C/c1ccc([N+](=O)[O-])cc1)Nc1cccc(C(=O)Nc2ccccc2C(=O)O)c1,-9%,.,-6%,-3%,5.4µM*,.
Cc1cccc(-c2nnc(-c3ccc(N)cc3)o2)c1,?,-19%,2.8µM*,?,3.4µM*,4.5µM*
C/C(=N\NC(=O)c1c[nH]c2ccccc12)c1ccc(C)s1,?,.,?,3.2µM*,?,.
CC1=C(C(=O)Nc2ccccc2)C(c2ccncc2)n2nc(SCc3ccccc3Cl)nc2N1 (stereo unspecified),.,.,.,.,-6%,12%
C/C(=C\C(=O)c1ccc(Br)cc1)Nc1ccc(Cl)cc1,?,-2%,14%,13%,27µM*,.
Cc1cccc(NC(=O)Nc2cccc(C#N)c2)n1,14%,-6%,?,?,?,16µM*
O=C(Nc1cccc(-c2nn[nH]n2)c1)c1cccs1,-3%,.,?,2.8µM*,?,.
O=C(NC(=S)Nc1ccc(Br)cn1)c1cccs1,?,0%,?,?,3.8µM*,13µM*
COc1ccccc1/C=C/c1nc2ccc(OC(C)=O)cc2c(=O)o1,1%,.,3%,-2%,?,.
COc1ccc(NC(C)=O)cc1S(=O)(=O)NC1CCSc2ccccc21 (stereo unspecified),7%,.,-5%,1%,1%,.
SMILES,ELG1 genotoxic,KinaseGlo FLuc,Rab9 prom act,NPC1 prom act,FLuc modulator,SMN2 splice enh
CCc1ccc(NC(=O)Cn2c(-c3cncs3)nc3ccccc32)cc1,.,.,.,.,-7%,-9%
CC(C)(C)c1ccc(C(=O)n2cnc3ccccc32)cc1,11%,.,2%,-1%,3.4µM*,.
O=C(Nc1ccc2c(c1)CCCN2C(=O)c1cccs1)c1cccc(C(F)(F)F)c1,.,.,.,.,-3%,.
COc1ccc(-c2nc(C#N)c(NCCc3ccccc3)o2)cc1OC,8.2µM*,-8%,?,?,6.7µM*,16µM*
CCC1CCCCN1CCCNC(=O)c1[nH]c2ccccc2c1Sc1ccc(Cl)cc1 (stereo unspecified),.,.,.,.,-3%,.
Brc1ccc(-c2cn3c(n2)SCC3)cc1,10µM*,-6%,0.71µM*,1.1µM*,5.4µM*,10µM*
Cc1cccc(C(=O)Oc2ccc(/C=N/NC(=O)c3cc(O)cc(O)c3)cc2)c1,7%,.,4%,-1%,?,.
O=C(COc1cccc(NC(=O)c2cccc([N+](=O)[O-])c2)c1)c1ccc(F)cc1,-14%,3%,0%,-2%,?,-70%
Cn1c(=N)n(CC(=O)c2ccccc2)c2ccccc21,0.37µM*,.,1.1µM*,3.2µM*,1.2µM*,.
CCOc1cc(/C=N/NC(=O)c2ccc(-c3csc(Nc4ccc(C)cc4)n3)cc2)ccc1OCC(=O)O,-3%,1%,2.8µM*,3.2µM*,?,13µM*
O=C(Nc1cccnc1)c1cc2cc(Br)ccc2o1,5.2µM*,.,?,2.5µM*,1.2µM*,.
COc1ccc(/C=C2\CCOC2=O)cc1,1%,-3%,13%,10%,-18%,-15%
Cc1ccc(Cl)cc1NC(=O)Cn1c(SCC(=O)NCc2ccccc2)nc2ccccc21,.,.,.,.,7%,.
FC(F)Oc1ccc(NC(=S)NC23CC4CC(CC(C4)C2)C3)cc1,-14%,.,22%,3%,19µM*,.
Cc1ccc(OCC(=O)Nc2ccc3nc(SCC(=O)Nc4ccc(C)cc4C)sc3c2)cc1,.,.,.,.,1%,.
COc1cccc(NC(=O)c2oc3ccccc3c2NC(=O)c2ccc3c(c2)OCO3)c1,-7%,-29%,28%,16%,2.7µM*,1%
COc1cccc(N2CCN(CC(=O)Nc3ccccc3C(=O)NCCc3ccccc3)CC2)c1,0%,.,3.5µM*,3.2µM*,.,.
CS(=O)(=O)c1ccc(-c2nnc(NC(=O)c3ccco3)o2)cc1,10%,.,-4%,0%,12µM*,.
O=C(/C=C/Nc1ccc(Nc2ccccc2)cc1)c1cccs1,?,-13%,2µM*,4µM*,4.3µM*,.
CN(C)S(=O)(=O)c1ccc(C(=O)Nc2ccc(-n3nncc3-c3ccccc3)cc2)cc1,.,.,.,.,0%,.
CCOc1ccc(NC(=O)c2c(NC(=O)Cc3ccccc3)sc3c2CCCC3)cc1,.,.,.,.,-10%,5%
Cc1cccc(C)c1NC(=O)c1oc2c(c1C)-c1nn(Cc3ccccc3)cc1CC2,.,.,.,.,3%,.
COc1ccc(-c2nc(CSCC(=O)NCc3ccco3)c(C)o2)cc1,-2%,-4%,-7%,1%,17µM*,-41%
Cc1cccc(C(=O)Nc2sc3c(c2C#N)CCCCC3)c1,?,-8%,1.3µM*,0.5µM*,0.95µM*,2µM*
